Measurements as given in PubChem BioAssay AID2613 (National Center for Advancing Translational Sciences (NCATS), 2010).
Results filed as inconclusive are left out. Values without a mark were called inactive. Activity calls are given as the source filed them. Calls come from the whole dose curve; as a rule, active = well fitted inhibition curve with a large enough effect; inconclusive = small, poorly fitted or top-dose-only effect; inactive = flat fitted curve, though single readings scatter.

Each compound was assayed against Lysosomal acid glucosylceramidase (Homo sapiens) (UniProt P04062) (assay: qHTS Assay for Inhibitors and Activators of N370S glucocerebrosidase as a Potential Chaperone Treatment of Gaucher Disease: Activity in N370S Spleen Homogenate Using a Red Fluorescent Substrate). Details: red fluorogenic substrate; series mostly up to 49.6 µM; activity change, negative = inhibition: at the top concentration.
Chain of Lysosomal acid glucosylceramidase (Homo sapiens) (P04062 whole entry N409S): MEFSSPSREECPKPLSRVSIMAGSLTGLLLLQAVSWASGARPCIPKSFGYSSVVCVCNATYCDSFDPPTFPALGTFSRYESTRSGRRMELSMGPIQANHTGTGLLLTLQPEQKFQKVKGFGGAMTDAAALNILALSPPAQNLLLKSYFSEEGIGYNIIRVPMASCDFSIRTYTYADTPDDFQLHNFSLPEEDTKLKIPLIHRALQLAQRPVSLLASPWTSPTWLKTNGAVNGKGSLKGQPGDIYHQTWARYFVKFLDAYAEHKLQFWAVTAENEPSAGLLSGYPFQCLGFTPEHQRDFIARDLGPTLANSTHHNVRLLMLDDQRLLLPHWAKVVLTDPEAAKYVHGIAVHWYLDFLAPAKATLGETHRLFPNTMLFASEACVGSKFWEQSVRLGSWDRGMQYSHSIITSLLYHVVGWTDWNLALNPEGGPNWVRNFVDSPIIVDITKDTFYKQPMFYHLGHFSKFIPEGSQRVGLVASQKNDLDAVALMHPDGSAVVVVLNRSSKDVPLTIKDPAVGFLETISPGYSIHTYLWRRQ
From the text: NIH Chemical Genomics Center [NCGC]
NIH Molecular Libraries Probe Production Centers Network [MLPCN]
Assay Submitter (PI): Wei Zheng
Glucocerebrosidase (GC) catalyzes the hydrolysis of beta-glucocerebroside to glucose and ceramide in lysosomes. Mutations in the glucocerebrosidase gene result in Gaucher disease, an autosomal recessive lysosomal storage disorder. Many of the mutations encountered in patients with Gaucher disease are missense alterations that may cause misfolding, decreased stability and/or mistrafficking of this lysosomal protein. […] These inhibitors include iminosugar analogs and three non-iminosugar inhibitors identified from a previous HTS of 62,000 compounds with the wild type recombinant enzyme. However, the enhancement of enzyme activity by the chaperone action of an enzyme inhibitor must be balanced against the direct inhibition of the enzyme. An enzyme activator could also function as a chaperone by binding to the enzyme and helping to correct its misfolding and mistrafficking. While activators for GC have not yet been identified, they may have better therapeutic potential than inhibitors. Therefore the discovery and development of chemical activators may provide a new strategy for the chaperone therapy.
We have optimized a new assay using N370S mutant GC derived from the spleen of a Gaucher patient. […] In addition, the MLPCN compound library has expanded, which increases the chance of finding new and better probes.
This confirmation assay tests for compound activity in spleen homogenate from a patient homozygous for the N370S mutation using an alternate resorufin-based substrate.
NCGC Assay Protocol Summary:
This is a fluorogenic enzyme assay with resorufin-beta-D-glucopyranoside as the substrate and mutant N370S glucocerebrosidase from human spleen homogenate as the enzyme preparation. Upon the hydrolysis of this fluorogenic substrate, the resulting product, […] which can be detected by a standard fluorescence plate reader. Data were normalized to the controls for basal activity (without enzyme) and 100% activity (with enzyme). The AC50 values were determined from concentration-response data modeled with the standard Hill equation.
Assay buffer: 50 mM citric acid (titrated with potassium phosphate to pH 5.0), 100 mM potassium chloride, 10 mM sodium chloride, 1 mM magnesium chloride, 0.01% Tween-20.
1536-well assay protocol:
(1) Add 2 ul/well of spleen homogenate (27 ug final)
(2) Add 23 nL compounds in DMSO solution. The final titration was 0.5 nM to 58 uM.
(3) Add 2 ul of substrate (1 mM final)
(4) Incubate at 37C for 40 min.
(5) Add 2 ul stop solution (1M NaOH and 1M Glycine mixture, pH 10)
(6) Detect the assay plate in a ViewLux plate reader (PerkinElmer) with Ex=365 nm and Em=440nm.
Keywords: Glucocerebrosidase, beta-glucosidase, Gaucher Disease, pharmacological chaperone, chaperone therapy, high throughput screening, glucocerebrosidase inhibitor, MLSMR, MLSCN, NIH Roadmap, qHTS and NCGC

Structure (SMILES)	Potency	activity change, negative = inhibition
Clc1ccccc1-c1nccc(NCc2ccccc2)n1	3.55 µM (active)	
COC(=O)c1ccccc1NC(=O)c1ccc2c(c1)C(=O)N(Cc1ccccc1)C2=O		4.22%
O=C(COc1ccccc1[N+](=O)[O-])Nc1ccc(Br)cc1		2.03%
OCCNc1nc(Nc2ccc(Cl)cc2)nc(N2CCCC2)n1	35.5 µM (active)	
Cc1cc(Nc2cccc(Cl)c2)nc2ccc(NC(=O)C3CCC(C)CC3)cc12 (stereo not given)		-11.8%
COc1cccc(CN(C)c2nc(-c3cccs3)nc3ccccc23)c1	2.51 µM (active)	
Cc1ccc(NC(=O)COc2ccccc2C(=O)Nc2ccccc2)cc1Cl		-0.617%
CSc1ccc(NC(=O)Nc2cc(C)ccn2)cc1		-0.0114%
CCCNC(=O)COC(=O)c1ccccc1OCC(=O)Nc1ccc(Br)cc1		-0.819%
N=c1c2c(-c3ccccc3)c(-c3ccccc3)n(Cc3ccco3)c2ncn1CCCn1ccnc1	7.94 µM (active)	
CC1CC(C)CN(C(=O)CSc2nc(Cc3cccs3)nc3ccccc23)C1 (stereo not given)		-2.19%
Oc1ccccc1Nc1nc(NCC2CCCO2)c2ccccc2n1 (stereo not given)		-14.9%
CCOc1ccccc1NC(=O)CN(c1ccc(C)cc1)S(=O)(=O)c1c(C)noc1C		3.15%
Cc1cc(N2CCN(c3ncccn3)CC2)nc2ccc(NC(=O)C3CCC(C)CC3)cc12 (stereo not given)	5.01 µM (active)	
COc1ccc(Nc2nc(-c3cccs3)nc3ccccc23)cc1	2.51 µM (active)	
Cc1cc(N2CCC(C)CC2)nc2ccc(NC(=O)C3CCC(C)CC3)cc12 (stereo not given)	11.2 µM (active)	
COc1cc(OC)cc(C(=O)N[C@H](C(=O)OCC(=O)Nc2cccc(F)c2)C(C)C)c1		-11.2%
c1ccc2c(NCC3CCCO3)nc(N3CCOCC3)nc2c1 (stereo not given)		-5.75%
Cc1cc(N2CCCCC2)nc2ccc(NC(=O)C3CCC(C)CC3)cc12 (stereo not given)	17.8 µM (active)	
N#Cc1ccccc1Sc1ccccc1C(=O)OCC(=O)NC12CC3CC(CC(C3)C1)C2		-6.41%

Structure (SMILES)	Potency	activity change, negative = inhibition
CCN(CC)c1cc(C)c2cc(NC(=O)C3CCC(C)CC3)ccc2n1 (stereo not given)	28.2 µM (active)	
Cc1ccc(C)c(N2CCN(C(=O)CCC(=O)Nc3ccc4nc(N5CCOCC5)cc(C)c4c3)CC2)c1	15.8 µM (active)	
Cc1cc(C)n2ncc(C(=O)Nc3ccc(Cl)c(Cl)c3)c2n1		1.27%
Cc1cc(N2CCOCC2)nc2ccc(NC(=O)C3CCC(C)CC3)cc12 (stereo not given)	3.16 µM (active)	
COc1ccccc1OCC(=O)Nc1oc(-c2ccccc2)c(-c2ccccc2)c1C#N		1.85%
Cc1ccc(S(=O)(=O)Nc2ccc(C(=O)NCc3ccccc3)cc2)cc1		-14.8%
COc1cccc(NC(=S)N(CCCN2CCOCC2)Cc2cn(C)c3ccccc23)c1	4.47 µM (active)	
CCC(C)c1ccc(NC(=O)c2cnn3c(C(F)F)cc(C)nc23)cc1 (stereo not given)		4.93%
COc1cccc(NC(=O)CSc2nc3ccccc3c(=O)n2Cc2cccs2)c1		-4.03%
Cc1cc(N2CCOCC2)nc2ccc(NC(=O)CCC3CCCC3)cc12	15.8 µM (active)	
CCOc1ccc(N(CC(=O)Nc2ccc(C)cc2)S(=O)(=O)c2c(C)[nH]c(=O)[nH]c2=O)cc1	12.6 µM (active)	
Cc1cc(C)cc(N(CC(=O)NC2CCC(C)CC2)S(=O)(=O)c2c(C)[nH]c(=O)[nH]c2=O)c1 (stereo not given)	0.562 µM (active)	
O=C(CSc1nccc(-c2cccs2)n1)Nc1cccc(Cl)c1		-1.32%
COc1cc2c(cc1NC(=O)COC(=O)[C@@H](NC(=O)c1ccccc1)C(C)C)oc1ccccc12		-5.59%
Cc1ccc(Cl)cc1NC(=O)c1ccccc1OCC(=O)Nc1ccc(Cl)cc1		-9.04%
COc1cc(OC)c2c(N)c(C#N)c(C(F)(F)C(F)(F)F)nc2c1		4.03%
CCCCNC(=O)c1ccc(NS(=O)(=O)c2ccccc2)cc1		-6.21%
Nc1nc(-c2ccccc2)c(N=Nc2ccc(Cl)cc2)s1		-1.35%
Cc1cccc(/C=N/NC(=O)NC23CC4CC(CC(C4)C2)C3)n1		-9.91%
O=C(/C=C/c1ccc(O)cc1)c1ccc(O)cc1O	4.47 µM (active)	
